Laboratory results taken from the supplement of paper PMC6522484.
± gives the standard deviation of the averaged measurements.

Experiments:
DLD1 [1] = experiment: cell viability (CellTiter-Glo) relative to plate median (fraction of plate median); higher = more viable cells; details: 10 µM, treatment time 24 h
Method in brief: (§1)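 Each value averages two independent replicates in which the well signal was normalised to the plate median (webcellHTS2, additive, without log transformation). The signal was firefly luciferase or CellTiterGlo luminescence, read on parallel plates with a Tecan F500. The cells were colorectal cancer lines with stable lentiviral TCF/Wnt firefly luciferase reporters in 384-well plates, dosed 24 h after seeding with kinase inhibitor library compounds at a final 10 µM for 24 h.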

HCT116 [2] = experiment: as above; details: 10 µM; treatment time 24 h; reporter: TCF4/Wnt
Method in brief: as §1

SW480 [3] = experiment: as above; details: 10 µM; treatment time 24 h; reporter: 7TFP
Method in brief: as §1

DLD1 [4] = experiment: TCF/Wnt firefly luciferase reporter signal relative to plate median (fraction of plate median); higher = higher Wnt reporter signal; details: 10 µM, treatment time 24 h
Method in brief: as §1

HCT116 [5] = experiment: as above; details: 10 µM; treatment time 24 h; reporter: TCF4/Wnt
Method in brief: as §1

SW480 [6] = experiment: as above; details: 10 µM; treatment time 24 h; reporter: 7TFP
Method in brief: as §1

SMILES	cell viability (DLD1 [1]; reporter: 7TFP)	cell viability (DLD1 [1]; reporter: TCF4/Wnt)	cell viability (HCT116 [2])	cell viability (SW480 [3])	TCF/Wnt firefly luciferase reporter signal (DLD1 [4]; reporter: 7TFP)	TCF/Wnt firefly luciferase reporter signal (DLD1 [4]; reporter: TCF4/Wnt)	TCF/Wnt firefly luciferase reporter signal (HCT116 [5])	TCF/Wnt firefly luciferase reporter signal (SW480 [6])
CN1CCN(C2CCN(C(=O)Nc3cc(Oc4ccc(NC(=O)C5(C(=O)Nc6ccc(F)cc6)CC5)c(F)c4)ccn3)CC2)CC1 [Golvatinib (E7050)]	0.964 ± 0.18	0.904 ± 0.011	1.07 ± 0.064	1.16 ± 0.064	0.719 ± 0.03	0.728 ± 0.028	0.915 ± 0.12	1.06 ± 0.12
CCc1cc2c(cc1N1CCC(N3CCOCC3)CC1)C(C)(C)c1[nH]c3cc(C#N)ccc3c1C2=O	1.05 ± 0.071	0.995 ± 0.064	1.18 ± 0.26	0.853 ± 0.033	1.08 ± 0.078	1.05 ± 0.12	1.01 ± 0.17	0.638 ± 0.31
CC(C)(C)Cn1c(N)nc2ccc(-c3[nH]c(C(C)(C)C)nc3-c3ccc(F)cc3)nc21	1.07 ± 0.12	0.931 ± 0.089	0.928 ± 0.071	1.11	1.21 ± 0.05	0.969 ± 0.1	1.45 ± 0.38	1.36 ± 0.014
CO[C@H]1C[C@@H]2CC[C@@H](C)[C@@](O)(O2)C(=O)C(=O)N2CCCC[C@H]2C(=O)O[C@H]([C@H](C)C[C@@H]2CC[C@@H](OC(=O)C(C)(CO)CO)[C@H](OC)C2)CC(=O)[C@H](C)/C=C(\C)[C@@H](O)[C@@H](OC)C(=O)[C@H](C)C[C@H](C)/C=C/C=C/C=C/1C [Temsirolimus (Torisel)]	1.135 ± 0.0071	1.115 ± 0.0071	1.125 ± 0.0071	0.934 ± 0.0028	1.08 ± 0.085	0.995 ± 0.078	1.165 ± 0.0071	0.951 ± 0.11
COc1cc(N2CCC(N3CCN(C)CC3)CC2)ccc1Nc1ncc(Cl)c(Nc2ccccc2S(=O)(=O)C(C)C)n1	0.799 ± 0.069	0.884 ± 0.0071	0.733 ± 0.057	0.923 ± 0.054	0.909 ± 0.21	1.14 ± 0.035	1.2 ± 0.12	0.767 ± 0.057
Cc1ccc(C(=O)Nc2cccc(C(F)(F)F)c2)cc1Nc1nc(-c2cccnc2)nc2c1cnn2C	1.07 ± 0.035	1.06	0.912 ± 0.2	1.05 ± 0.042	1.36 ± 0.085	0.925 ± 0.2	1.12 ± 0.099	0.952 ± 0.48
Cc1ccc(NC(=O)c2cccc(C(C)(C)C#N)c2)cc1Nc1ccc2ncn(C)c(=O)c2c1	1.21 ± 0.05	1.08	0.955 ± 0.044	1.18 ± 0.028	1.04 ± 0.33	0.843 ± 0.048	1.2 ± 0.3	1.43 ± 0.12
O=C(NC[C@H](O)CO)c1ccncc1Nc1ccc(I)cc1F	1.15 ± 0.078	1.14 ± 0.071	0.817 ± 0.036	1.14 ± 0.028	1.71 ± 0.46	1.73 ± 0.54	1.18 ± 0.32	2.17 ± 0.11
N#CCNC(=O)c1ccc(-c2ccnc(Nc3ccc(N4CCOCC4)cc3)n2)cc1	1.06 ± 0.014	1.12 ± 0.021	1.25 ± 0.078	1.09 ± 0.035	1.32 ± 0.26	1.16 ± 0.13	1.31 ± 0.25	0.923 ± 0.34
Cc1cn(-c2cc(NC(=O)c3ccc(C)c(Nc4nccc(-c5cccnc5)n4)c3)cc(C(F)(F)F)c2)cn1 [Nilotinib (AMN-107)]	0.808 ± 0.028	0.935 ± 0.041	0.9715 ± 0.005	0.973 ± 0.053	0.873 ± 0.054	0.708 ± 0.12	0.894 ± 0.028	1.04 ± 0.028
Nc1ncnc2c1c(-c1cccc(OCc3ccccc3)c1)cn2C1CC(CN2CCCC2)C1 (stereo not given)	0.77 ± 0.15	0.809 ± 0.088	0.67 ± 0.095	0.952 ± 0.15	0.627 ± 0.15	0.755 ± 0.047	0.75 ± 0.29	0.895 ± 0.33
CCn1nnc2c(N3CCOCC3)nc(-c3ccc(NC(=O)Nc4ccc(C(=O)N5CCN(C)CC5)cc4)cc3)nc21	1.21 ± 0.16	1.09 ± 0.092	0.683 ± 0.11	1.14 ± 0.028	0.633 ± 0.025	1.19 ± 0.042	0.59 ± 0.19	0.821 ± 0.054
COc1cc(Nc2ncc(F)c(Nc3ccc4c(n3)NC(=O)C(C)(C)O4)n2)cc(OC)c1OC [R406(free base)]	1.2 ± 0.18	0.99 ± 0.085	1.2 ± 0.05	0.968 ± 0.037	1.26 ± 0.028	1.16 ± 0.13	1.38 ± 0.37	1.29 ± 0.042
CN(C)C1CCN(C(=O)c2ccc(NC(=O)Nc3ccc(-c4nc(N5CCOCC5)nc(N5CCOCC5)n4)cc3)cc2)CC1	1.1 ± 0.17	1.05 ± 0.081	0.649 ± 0.051	1.17 ± 0.05	0.947 ± 0.076	0.933 ± 0.073	0.611 ± 0.23	0.958 ± 0.1
Cc1cc2c(F)c(Oc3ncnn4cc(OC[C@@H](C)OC(=O)[C@H](C)N)c(C)c34)ccc2[nH]1	1.06 ± 0.042	0.938 ± 0.052	0.981 ± 0.041	1.23 ± 0.071	1.03 ± 0.11	1.135 ± 0.0071	0.852 ± 0.16	1.28 ± 0.099
CNC(=O)c1cccc(-c2ccc3c(N4CCOC[C@@H]4C)nc(N4CCOC[C@@H]4C)nc3n2)c1	0.9035 ± 0.0064	0.874 ± 0.045	0.794 ± 0.055	1.07	0.328 ± 0.086	0.487 ± 0.073	0.549 ± 0.09	0.629 ± 0.35
COc1cc2nccc(Oc3ccc(NC(=O)Nc4cc(C)on4)c(Cl)c3)c2cc1OC [Tivozanib (AV-951)]	0.936 ± 0.09	0.997 ± 0.033	1.11 ± 0.021	1.07 ± 0.021	0.755 ± 0.0078	0.726 ± 0.046	1.15 ± 0.099	0.775 ± 0.32
Cc1cc(C(=O)NOCCO)c(Nc2ccc(I)cc2F)n(C)c1=O	1.19 ± 0.042	1.15 ± 0.042	0.889 ± 0.075	1.105 ± 0.0071	1.635 ± 0.0071	1.58 ± 0.25	1.17 ± 0.13	1.89 ± 0.22
O=C(NC1CCNCC1)c1n[nH]cc1NC(=O)c1c(Cl)cccc1Cl	1.16 ± 0.33	1.16 ± 0.18	0.793 ± 0.16	1.31 ± 0.17	0.517 ± 0.1	0.797 ± 0.67	0.226 ± 0.018	0.798 ± 0.074
CNC(=O)c1cc(Oc2ccc(NC(=O)Nc3ccc(Cl)c(C(F)(F)F)c3)c(F)c2)ccn1 [Regorafenib (BAY 73-4506)]	1.04 ± 0.021	0.985 ± 0.092	1 ± 0.024	1.13 ± 0.014	0.816 ± 0.21	0.7185 ± 0.005	0.742 ± 0.34	1.03 ± 0.31
